In PubChem BioAssay (NCATS):
Inconclusive results are not listed. Values without a mark were called inactive. The call rests on the fitted dose curve; in most records, active means well fitted inhibition curve with a large enough effect; inconclusive means small, poorly fitted or top-dose-only effect; inactive means no such curve, though single readings can be large or run the other way.

Assay: Primary qHTS for small molecule stabilizers of the endoplasmic reticulum resident proteome: Secreted ER Calcium Modulated Protein (SERCaMP) assay (AID 1508630)
Settings: SH-SY5Y GLuc-SERCaMP (Gaussia luciferase released on ER calcium loss) secretion, thapsigargin, luminescence; series mostly up to 38.4 µM; activity change, negative = inhibition: at the top concentration
Procedure, shortened: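 The SH-SY5Y reporter protocol was run at 3 concentrations up to 38.3 uM (primary) or 11 concentrations (follow-up): 16 h compound, 100 nM thapsigargin for 4 h, then extracellular luciferase luminescence.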
On the % scale 0 is the no-effect control and ±100 the full control effect.

| Compound | activity change, negative = inhibition |
| --- | --- |
| C/C=C/c1ccc2oc(-c3ccc(O)cc3)c(C)c2c1 | 10.8% |
| COc1ccc(/C=C/C(=O)/C=C/c2ccc(OC)cc2OC)c(OC)c1 | 73.2% |
| COc1ccc2cnoc(=O)c2c1OC | -17.3% |
| OCC1=CC[N+]2(Cc3ccccc3)CCC(O)[C@@H]12 (stereo not given in full) | -23.2% |
| CC(=O)OC[C@@]1(O)C[C@@]23CC[C@@H]4c5ccoc5CC[C@@]4(C)[C@@H]2CCC1C3 | 27.1% |
| O=C(O)C1CC[C@@](C(=O)O)(c2ccccc2)c2ccccc21 (stereo not given in full) | -18.4% |
| COc1ccc(C2c3cc(OC)c(OC)cc3Cc3c4cc(OC)c(OC)cc4cc[n+]32)cc1OC (stereo not given) | -7.84% |
| CC(=O)OC[C@@]12C(=O)[C@@H](O)[C@@H](C)[C@]3(C[C@@H](c4ccoc4)O[C@@H]3OC(C)=O)[C@H]1CCC[C@]21CO1 | -3.64% |
| O=C(NC[C@H](O)c1ccccc1)c1ccccc1 | 26.3% |
| CCCc1c(OCC(O)COc2ccc3c(=O)cc(C(=O)O)oc3c2CCC)ccc(C(C)=O)c1O (stereo not given) | -17.2% |
| CC1OCC23CC[C@@]4(C)CCC(C)(C)C[C@H]4[C@]2(C)CCC12C3CC[C@@]1(C)C2C(=O)CC(=O)[C@@H]1C (stereo not given in full) | -15.3% |
| COc1ccccc1Oc1coc2cc(O)ccc2c1=O | 19.9% |
| CC(C)=CCCC1=CC[C@H](C(=O)O)[C@H](C(=O)O)C1 | -0.327% |
| CC1=CC2C(C)(C)CC(=O)C[C@]2(C)CC1COc1ccc2c(c1)CC(=O)C=C2 (stereo not given in full) | 8.67% |
| COc1c2c(nc3occc13)C(CC=C(C)C)(OC)C(=O)C=C2 (stereo not given) | 19.4% |
| C=C[C@@H](C1=CC(=O)C(OC)=C(OC)C1=O)c1ccccc1 | 123% |
| c1cnc2c(-c3nccc4c3[nH]c3ccccc34)cccc2c1 | 12.7% |
| Nc1nc(=S)c2ncn([C@@H]3O[C@H](CO)[C@@H](O)[C@H]3O)c2[nH]1 | 157% [at 21.6 µM] |
| C[C@@H]1C(=O)CC2C(C)(C)CCC[C@]2(C)[C@@]1(O)CCc1ccoc1 (stereo not given in full) | 36.1% |
| C[C@@H]1CC[C@H]2[C@H](C)[C@H]3CC[C@H]4C5[C@@H](O)CC6=CC(=O)CC[C@]6(C)[C@H]5C[C@H]4C3C(=O)N2C1 (stereo not given in full) | -22.9% |

| Compound | activity change, negative = inhibition |
| --- | --- |
| CC1CCC2=C1C[C@H](C(C)(C)O)CC[C@@H]2C (stereo not given in full) | -3.16% |
| Cn1c(=O)c(-c2ccccc2)c(O)c2ccccc21 | -26.6% |
| COc1cc2c(cc1OC)C1N(CC2)C(=O)CCC12C(=O)CCCC2=O (stereo not given) | -9.54% |
| C[C@H]1CC[C@@H]2N(C1)C[C@H]1[C@@H]3C[C@H]4[C@@H](C/C(=N\O)[C@H]5C[C@@H](O)CC[C@@]54C)[C@@H]3CC[C@H]1[C@]2(C)O | -18.1% |
| CC(C)(O)[C@@H]1CCC[N+]2(C)CCCC[C@H]12 (stereo not given in full) | -10% |
| CC1=C(C(=O)O)N2C(=O)[C@@H](NC(=O)[C@H](N)C3=CCC=CC3)[C@@H]2SC1 | 1.97% |
| CCOC(=O)c1ncc2[nH]c3cccc(OC(C)C)c3c2c1C | -18.8% |
| O=C1CCCC2[C@@H]3CCC[N@+]4([O-])CCC[C@H](CN12)C34 (stereo not given in full) | -12.8% |
| C=C1C[C@@]23CC4C5[C@@]6(C)C[C@H](O)C[C@@]57C2[C@H](O)[C@@H]1[C@H](O)[C@H]3[C@H]7N4C6 | -24.2% |
| C/C=C(\C)C(=O)O[C@H]1C[C@@]2(C)CCC(C(C)C)C2(O)CC[C@@]1(C)O (stereo not given in full) | 34.9% |
| O=C1N[C@@H](Cc2c[nH]c3ccccc23)C(=O)N[C@H]1Cc1c[nH]c2ccccc12 | -9.12% |
| COc1c2c(cc3c1C(NC(N)=O)[N+](C)(C)CC3)OCO2 (stereo not given) | -28% |
| CC(C)=CCC1=C(O)[C@](O)(CC=C(C)C)C(=O)C(C(=O)CC(C)C)=C1O | 51.6% |
| COc1ccc(-c2cnc(-c3cccnc3)o2)cc1 | 8.28% |
| COc1cc2c(cc1OC)C(c1ccccc1)=NCC2 | 20.2% |
| Cc1cc2c3c(cccc3n1)C(=O)c1ccccc1-2 | 13.7% |
| COc1cc(C/C=C\c2ccccc2)c(OC)cc1O | -4.11% |
| COC(=O)C1C(=O)C(C(=O)/C=C/c2ccco2)C(=O)CC1(C)C (stereo not given) | -12.6% |
| COC(=O)/C(=C1/OC(=O)C(c2ccccc2)=C1O)c1ccccc1 | 14.6% |
| COc1c(O)cc2c(=O)oc3c(OC)c(O)cc4c(=O)oc1c2c34 | -15.1% |
